These results are taken from PubChem BioAssay AID372 (MTDP, 2006).

SMILES strings stand for the structures. About 770 (0.77%) of roughly 100,000 compounds were called active. The sample as a whole holds a higher share of actives than the screen did. Unmarked numbers belong to inactive results. No stated cut-off is given here; in the data, active means inhibition above about 50%; inactive means the rest.

This assay has as its target Gag-Pol polyprotein (Human immunodeficiency virus type 1 group M subtype B (isolate HXB2)) (UniProt P04585). The assay is described as follows: RNase H inhibition, HIV 1 Gag Pol polyprotein, FRET biochemical assay, screening (AID 372). The following applies: HIV-1 RT RNase H, FRET RNA/DNA substrate fluorescence; at 10 µM; stronger effect = higher value.
As usually defined, the inhibition is the change of the read-out against control, counted positive when it falls. As to `COc1cc(/C=C2\SC(=S)N(C3CCCCC3)C2=O)ccc1O`, the inhibition is 8%.

Take `O=C1NC(=S)N(c2ccccc2)C(=O)/C1=C/c1cccn1-c1ccccc1`: the inhibition is 10%. To `O=C(COc1ccc([N+](=O)[O-])cc1)Nc1ccc2oc(-c3cccc(Cl)c3)nc2c1` belongs 9%; to `O=C(c1cccs1)N1CCN(c2ccc([N+](=O)[O-])cc2)CC1`, 4%; to `Cc1ccc(S(=O)(=O)/N=C/c2ccc(F)cc2)cc1`, 0%. With `Cc1ccc(CSCCNC(=O)CN(c2cccc(C)c2)S(C)(=O)=O)cc1` the figure was 18%. To `O=C(NC(=S)Nc1cc(Cl)c(Cl)cc1Cl)c1ccc(F)cc1` belongs 13%. As for `COc1cc(C=O)ccc1OCCCCOc1c(C)cc(C)cc1Br`, the inhibition is 31%. `O=C1NC(=O)N(c2ccc3c(c2)OCO3)C(=O)/C1=C/c1ccc(-c2cccc([N+](=O)[O-])c2)o1`: the inhibition is 0%. Regarding `Cc1cc(C)c2oc(-c3cccc(NC(=O)c4ccc(Cl)cc4)c3)nc2c1`, the inhibition is 53% (active). Regarding `Cc1ccc2nc(-c3ccc(C)c(NC(=O)c4ccc5ccccc5c4)c3)oc2c1`, the inhibition was 19%. In the case of `CC1(C)CC(=O)c2cc(C(=O)NCc3ccccc3)c(=O)n(-c3ccccc3)c2C1`, the inhibition is 15%. For the compound `C=CCN1C(=O)C(Cc2ccc(F)cc2)S/C1=N\N=C\c1ccco1` (centres undefined), the inhibition is 3%. To `COc1ccc(NC(=O)/C(C#N)=C\c2cn(CC(=O)O)c3ccccc23)cc1` belongs 0%. To `CCOc1ccccc1N=CC1=C(O)CC(c2ccccc2)CC1=O` (centres undefined) belongs 6%.

Turning to `Nc1ccc(C2=Nc3cccc4cccc(c34)N2)cc1`, the inhibition was 56% (active). As for `O=C(Nc1ccc2nn(-c3ccc(F)cc3)nc2c1)c1ccc(Cl)c([N+](=O)[O-])c1`, the inhibition is 52% (active).

Turning to `Cc1ccc(/C(O)=C2/C(=O)C(=O)N(c3ccccc3)C2c2ccc([N+](=O)[O-])cc2)cc1` (centres undefined), the inhibition was 0%. Consider `Cc1cc2ncn(CC(O)COc3ccc(C(=O)O)cc3)c2cc1C` (centres undefined), for which the inhibition is 0%. To `CCN(CC)c1ccc2cc(-c3nnc(NCc4ccc(F)cc4)s3)c(=O)oc2c1` belongs 0%; to `CCCCOc1ccc(C(=O)Nc2ccc3c(c2)C(=O)c2ccccc2C3=O)cc1`, 40%; to `CC1=C(C(=O)OCc2ccccc2)C(c2ccccc2Br)C2=C(CC(c3ccccc3)CC2=O)N1` (centres undefined), 32%. With `COC(=O)C1=C(C)NC(=O)/C1=C\c1ccccc1` the figure was 8%. To `CCOc1ccc(OCCCCOc2ccccc2C)cc1` belongs 18%.

Regarding `O=C(Nc1c(-c2ccccc2)c2cc(Br)ccc2[nH]c1=O)c1cccc(Cl)c1`, the inhibition was 23%. To `O=C(NC(=S)Nc1cc([N+](=O)[O-])ccc1F)c1cccc(I)c1` belongs 4%; to `CC(=C\c1ccccc1)/C=C1/SC(=Nc2ccc(F)cc2)NC1=O`, 13%. To `CN1C(=O)S/C(=C/c2ccc(Sc3ccccc3)o2)C1=O` belongs 52% (active); to `c1ccc(CNc2nc(-c3ccccc3)cc(-c3ccccc3)n2)cc1`, 15%. With `CCOC(=O)C1=C(C)N=c2s/c(=C/c3ccc(-c4cc([N+](=O)[O-])ccc4OC)o3)c(=O)n2C1c1cccs1` (centres undefined) the figure was 8%.

For the compound `O=C(c1cc(Cl)ccc1Cl)N1CCN(c2ccccc2)CC1`, the inhibition is 5%.

Consider `CCc1c(C)c(C#N)c2nc3ccccc3n2c1Nc1ccc(N(CC)CC)cc1`, for which the inhibition is 30%.

As to `COc1ccc(C(=O)Nc2cccc(-c3nc4cc(C)ccc4o3)c2)cc1[N+](=O)[O-]`, the inhibition is 1%. Take `CCOc1ccccc1NC(=O)CN(c1ccc(C)c(Cl)c1)S(C)(=O)=O`: the inhibition was 8%. To `Cc1cc(C)nc(SCC(=O)N/N=C/c2c(Cl)cccc2Cl)n1` belongs 20%; to `COc1ccc(OC)c(/C=C2/SC(=O)N(CNc3ccc(Br)cc3C)C2=O)c1`, 5%; to `CCOc1ccc(NC(=S)NC(=O)/C=C/c2ccc(F)cc2)c([N+](=O)[O-])c1`, 84% (active). For the compound `O=c1[nH]c(=S)n(-c2ccccc2)c(O)c1/C=C1\C=Nc2ccccc21`, the inhibition is 56% (active). With `Cc1cc(/C=C2/C(=O)NC(=O)N(Cc3ccco3)C2=O)c(C)n1-c1ccc([N+](=O)[O-])cc1` the figure was 14%; with `O=C(N/N=C\c1ccc([N+](=O)[O-])cc1)c1cccc2cc[nH]c12`, 8%. With `Cc1ccc2oc(-c3ccc(NC(=O)c4ccc(C)c([N+](=O)[O-])c4)cc3)nc2c1` the figure was 0%. To `Cc1ccc(-n2nc3cc(C)c(NC(=O)c4cccc([N+](=O)[O-])c4C)cc3n2)cc1` belongs 51% (active). Take `COc1ccc(/C=C2/Sc3ccccc3C2=O)cc1`: the inhibition is 5%. To `Cc1nn(C(=O)C(C)N2C(=O)c3ccccc3C2=O)c(C)c1Br` (centres undefined) belongs 41%. With `Cc1ccc2oc(-c3cccc(NC(=O)c4cccc([N+](=O)[O-])c4)c3)nc2c1` the figure was 0%; with `CCOc1cc(CN2CCCCC2)ccc1OC`, 19%; with `Cc1ccc(C(=O)Nc2ccc(Nc3ccccc3)cc2)cc1[N+](=O)[O-]`, 15%. To `CCOC(=O)c1ccccc1NC(=O)c1cnn2c1NC(c1ccccc1)CC2C(F)(F)F` (centres undefined) belongs 17%; to `Cc1ccc(N2NC(=O)/C(=C/c3ccc(O)cc3)C2=O)cc1C`, 13%. Consider `Cc1cn(C(=O)C(C)N2C(=O)c3ccccc3C2=O)c(C)n1` (centres undefined), for which the inhibition was 53% (active). To `CCOc1ccc(C(=O)NCc2ccco2)cc1OCC` belongs 50% (active); to `CCc1ccc2oc(-c3ccc(NC(=S)NC(=O)c4cccc(F)c4)cc3)nc2c1`, 59% (active); to `CCOc1cc(C=O)cc(Br)c1OCc1ccc([N+](=O)[O-])cc1`, 28%.

Turning to `COc1ccc(Cc2noc(-c3ccccc3Cl)n2)cc1OC`, the inhibition is 23%. With `CCOc1ccc(C(=O)NC(=S)Nc2ccc3oc(-c4ccc(C)cc4)nc3c2)cc1Cl` the figure was 10%; with `O=C(NCCSc1ccccn1)c1ccc([N+](=O)[O-])cc1`, 0%. In the case of `CCOc1ccccc1OCCCOc1c(C)cc(C)cc1Cl`, the inhibition is 52% (active). For `CC(=O)/C(=C(/C)O)c1ncc(-c2ccccc2)s1`, the inhibition was 12%. With `COC(=O)c1c(NC(=O)c2ccco2)sc(C)c1C` the figure was 15%.

Regarding `Fc1ccc(-c2nnc(-c3ccc(Br)o3)o2)cc1`, the inhibition was 6%. With `O=c1c(-c2ccccc2Cl)coc2cc(O)ccc12` the figure was 19%; with `COc1ccc(C2CC(=O)C=C(Nc3ccccc3N)C2)cc1OC` (centres undefined), 10%. For the compound `CCN(Cc1ccccc1)C(=O)c1ccccc1C`, the inhibition was 6%. With `Cc1ccc(S(=O)(=O)c2ccc(C)c(S(N)(=O)=O)c2)cc1S(N)(=O)=O` the figure was 0%.
